Screens: PubChem, National Center for Advancing Translational Sciences (NCATS)
This is a sample that favours compounds with a hit; in the whole collection about 18% have one here.
DT40 TDP1 CPT: DT40-hTDP1 cell growth loss with CPT | chicken DT40 Tdp1-/-;hTDP1 cells + 20 nM CPT, ATP luminescence, 48 h | Potency, µM (top dose mostly 46.2 µM), actives largely listed as inhibitors | 12% of 420,000 active; also: nearly all actives have a fitted effect of over 55% in size
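Chicken DT40 Tdp1-/- cells stably complemented with human TDP1 were seeded at 400 cells/well in medium containing 20 nM camptothecin, exposed to pin-transferred compounds, and grown at 37 °C for at least 48 hr. Viability was read as ATP luminescence.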
TDP1 cell noCPT: qHTS for Inhibitors of human tyrosyl-DNA phosphodiesterase 1 (TDP1): qHTS in cells in absence of CPT; 15% of 420,000 active; Potency, µM (highest dose often 46.2 µM), actives largely listed as inhibitors; DT40 Tdp1-/- hTDP1 cells, no CPT, ATP luminescence, 48 h; also: nearly all actives have a fitted effect of over 55% in size
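Growth kinetics read by CellTiter-Glo luminescence after ≥48 hr at 37 °C. Cells: DT40 Tdp1-/- stably carrying human TDP1, 400 per well, compound exposure in the absence of CPT (DMSO vehicle).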
CtBP-E1A blk: CtBP/E1A binding inhibition. activity change, % (no concentration beside the values). AlphaScreen GST-E1A/His-CtBP binding, 1536-well; stronger effect = lower value. 0.49% of 340,000 active; in the data active = activity change below about -65%; inconclusive = mostly about -30% to -63%
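AlphaScreen with 125 nM GST-E1A and 125 nM His-CtBP (5X stocks) in Tris pH 8.0, 300 mM NaCl, BSA, Tween 20, TCEP. Compounds preincubated 2 h at 37 deg C, then glutathione donor/nickel acceptor beads added for 1 h at 37 deg C in dark.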
Six1-Eya2 inh: blocks human Six1 binding to Eya2; Q15475+O00167; 0.56% of 360,000 active; AID 651725; activity change, % (no concentration beside the values); AlphaScreen GST-Six1/His-Eya2 binding, biochemical; stronger effect = lower value; in the data active = activity change below about -65%; inconclusive = mostly about -30% to -63%
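Compounds are tested against tagged Six1 and Eya2 proteins bridged by glutathione donor and nickel acceptor beads; after a one-hour incubation at 37 °C without light, AlphaScreen emission is recorded.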
IL1B secr inh: inflammasome signaling inhibition, IL-1 beta readout; THP-1 LPS/ATP IL-1B secretion, AlphaLISA, 16 h; stronger effect = lower value; activity change, % at 57.5 µM; 4.7% of 360,000 active; AID 743279; in the data active = activity change below about -50%; inconclusive = mostly about -30% to -49%
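THP-1 cells pretreated 1 hr with compounds (up to 57.5 uM final), then stimulated with LPS (250 ng/mL final) plus ATP (1.25 mM final); secreted IL-1B measured by AlphaLISA after 16 hr, decreased signal indicating inhibition.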
TDP1 block: inhibitors of human tyrosyl-DNA phosphodiesterase TDP1; Q9NUW8; recombinant TDP1, AlphaScreen DNA substrate cleavage; Potency, µM (highest dose often 130 µM), actives largely listed as inhibitors; 0.28% of 350,000 active; AID 485290; also: nearly all actives have a fitted effect of over 40% in size
Target sequence (Q9NUW8 whole entry, looked up): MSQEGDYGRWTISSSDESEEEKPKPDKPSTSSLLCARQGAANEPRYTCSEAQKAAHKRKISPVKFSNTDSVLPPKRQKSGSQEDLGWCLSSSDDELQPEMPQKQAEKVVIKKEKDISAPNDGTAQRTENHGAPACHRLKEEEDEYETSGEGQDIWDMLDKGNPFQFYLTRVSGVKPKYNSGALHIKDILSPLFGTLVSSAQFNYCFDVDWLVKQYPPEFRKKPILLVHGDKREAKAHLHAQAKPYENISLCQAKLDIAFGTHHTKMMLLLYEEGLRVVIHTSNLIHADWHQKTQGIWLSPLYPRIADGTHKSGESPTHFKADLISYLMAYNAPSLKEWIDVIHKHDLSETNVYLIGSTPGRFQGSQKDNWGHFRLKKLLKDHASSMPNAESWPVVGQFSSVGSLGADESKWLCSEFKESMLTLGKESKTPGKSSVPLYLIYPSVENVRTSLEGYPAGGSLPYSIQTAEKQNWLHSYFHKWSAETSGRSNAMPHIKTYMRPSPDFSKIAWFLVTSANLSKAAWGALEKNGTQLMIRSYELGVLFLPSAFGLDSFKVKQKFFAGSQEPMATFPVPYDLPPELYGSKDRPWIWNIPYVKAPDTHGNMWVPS
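Recombinant human Tdp1 (E. coli-expressed, 1 nM final) preincubated with compounds 15 min at room temperature, then 5'-biotin/3'-phosphotyrosine-FITC DNA substrate (15 nM final) added for 5 min. AlphaScreen beads (10 ug/ml final) added 10 min; cleavage lowers signal.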
Hits are given with their value; n = inactive; u = inconclusive; x = no result given; [ ] = dose if it differs, or a comment. Unless noted, calls follow the shape of the dose curve; as a rule, active = well fitted curve in the direction sought with a large enough effect; inconclusive = small, poorly fitted or top-dose-only effect, or another doubt; inactive = no such curve, though single readings can be large; an effect the other way counts as inactive or inconclusive.

SMILES	DT40 TDP1 CPT	TDP1 cell noCPT	CtBP-E1A blk	Six1-Eya2 inh	IL1B secr inh	TDP1 block
CC(C)(C)c1ccc(OCc2ccc(C(=O)N/N=C/c3ccc([N+](=O)[O-])cc3)o2)cc1	18µM	21µM	n	n	n	n
CN1/C(=C/C=C/c2n(C)c3cc([N+](=O)[O-])c([N+](=O)[O-])cc3[n+]2C)C(C)(C)c2ccccc21	u	3.66µM	u	u	-52.2	x
CC(C)OC(=O)c1cn(-c2ccccc2)nc1-c1ccco1	u	u	n	n	-90	n
CC(C)C[C@@H](CSc1ccc(Br)cc1)N1CCN(CC(C)C)CCC1=O	23µM	16µM	n	n	u	n
CCC(C)C(NC(=O)C1CCC(C)CC1)C(=O)NCCCN1CCCCC1CC (configuration not stated)	n	n	n	n	-63.5	n
O=C(CCNC(=O)c1ccccc1Cl)NNC(=O)c1ccccc1O	u	u	n	n	n	x
O=C(Nc1ccc(Br)cn1)c1cccc(-c2cc3ccccc3oc2=O)c1	u	u	n	n	n	n
COc1ccccc1CNC(=O)C1CCN(S(=O)(=O)c2ccc3nc4c(c(C(=O)O)c3c2)CCCC4)CC1	n	n	u	u	n	n
CCOC(=O)C1CCCN(C(=O)c2sc(-c3ccccc3)nc2C)CC1 (configuration not stated)	u	15µM	n	n	n	x
O=C(Cn1c(=O)n(Cc2nc(-c3ccccc3)no2)c(=O)c2ccccc21)Nc1cccc(C(F)(F)F)c1	u	20.6µM	x	x	x	n
CCCc1ccc(-c2cc(C(=O)N3CCN(c4ccccn4)CC3)c3ccccc3n2)cc1	u	18.4µM	n	n	n	n
CCC(=O)N1CCc2cc(S(=O)(=O)N3CCCC3)ccc21	n	n	x	n	n	n
COc1ccc(C(=O)CSc2nnc(-c3ccccn3)n2Cc2ccco2)cc1	n	u	u	u	n	n
Cc1ccc(Oc2ccc(Cl)cc2NC(=O)c2cnccn2)cc1	n	n	n	n	n	n
CC(C)CC(=O)Nc1ccc2c(c1)oc1ccccc12	u	u	n	n	n	n
COc1cccc(CNC(=O)C2CCN(S(=O)(=O)N3CCC(C)CC3)CC2)c1	u	u	n	n	n	n
Cc1ccc(Cl)cc1N1CCN(C(=O)c2ccc(CN3CCOCC3)cc2)CC1	u	u	n	n	u	n
COc1cc(CNc2ncnc3c2ncn3[C@H]2CN(Cc3ccccc3)C[C@@H](COC(C)=O)O2)cc(OC)c1OC	u	16µM	n	n	n	x
CNC(=S)N/N=C/c1cc(Br)cc(Br)c1O	u	u	-97	-90	n	n
CC(=O)N1CCOc2cc(S(=O)(=O)NCc3ccc(C)cc3)c(C)cc21	n	n	x	x	x	n
CC(=O)c1cn(CC(=O)Nc2ccc(C)c(C)c2)c2ccccc12	n	u	n	n	n	n
CSc1ccc(/C=C/C(=O)c2ccc(NC(C)=O)cc2)cc1	16µM	21µM	n	n	u	n
COc1ccc(C(=O)CSc2nc(C)cc(=O)[nH]2)cc1C	u	n	n	n	n	x
CC(=O)N1c2ccc(S(=O)(=O)NCC3CCC(C(=O)Nc4cccc(C)c4)CC3)cc2CC1C (configuration not stated)	16.4µM	14.6µM	x	x	x	n
CN(C)c1ccc(CNC(=O)c2cnc3sc(N4CCCC4)nn3c2=O)cc1	n	n	x	x	x	n
SMILES	DT40 TDP1 CPT	TDP1 cell noCPT	CtBP-E1A blk	Six1-Eya2 inh	IL1B secr inh	TDP1 block
CCCNC(=O)OCc1cccnc1Sc1ccc(C)cc1	u	15µM	n	n	n	n
COc1cc2ncnc(NCc3ccccc3)c2cc1OC	u	u	n	n	u	n
Cn1nccc1C(=O)Oc1cccc(/C=N/NC(=O)c2ccccc2O)c1	n	n	x	n	n	n
O=C(OCCCOc1ccc(F)cc1)c1ccc(O)cc1O	n	n	n	n	n	n
Nc1c(C(=O)Nc2ccc(F)cc2)sc(=S)n1-c1ccccc1F	u	n	n	n	u	n
CC(=O)Nc1ccc(SCC(Cc2ccccc2)N2CCN(CC(C)C)CCC2=O)cc1 (configuration not stated)	x	x	x	x	x	n
Cc1sc2ncn(CC(=O)N3CCN(c4cccc(Cl)c4)CC3)c(=O)c2c1S(=O)(=O)N1CCN(c2ncccn2)CC1	n	n	x	x	x	n
O=C(Cn1c(-c2cccs2)cc2ccccc21)NCCCN1CCN(c2cccc(Cl)c2)CC1	u	16.4µM	x	x	x	n
Cc1ccccc1NC(=O)c1ccc2nc(N3CCOCC3)sc2c1	18µM	15µM	n	n	n	x
